This assay relates to VDR:RXRa (NR concentration 270 nM, RXRa partner concentration 90 nM). The assay can be described thus: PBM binding z-score (relative to random genomic background probes); higher = stronger binding; sequences stand for … in GC…GCGATTGACAGCGTAGAATGAAGG
Here is the method:
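Protein-binding microarray (Agilent 4x180K custom design, double-stranded 60-nt probes: 5' GC cap, 34-nt variable region, 24-nt constant primer region; full probe sequence given). Purified or IVT nuclear receptor:RXRα heterodimers (3:1 NR:RXRα, mostly 270:90 nM) or homodimers were incubated for 1 h in PBS with 2% milk and no ligand, then detected with Alexa488 antibodies. Fluorescence from o1-orientation probes (~5 replicates averaged) was converted to z-scores against 500 random hg19 background probes. Variable regions are seed direct-repeat (DR0–DR5) sites, all their single-nucleotide variants and half-site ablations.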
In turn, ATAGGTAGGTTACATCCGGGTCATTCAGGCTATG returned a PBM binding z-score of 4.21. ACAGACAAGTGATGAAGGTAACTCAGGCTATCAT returned a PBM binding z-score of -0.0224. The sequence TATACAGGGTCAAAGACCAGAGTACGAATGTCGA came in with a PBM binding z-score of 4.43.

With AGAATGACGTTAAGATCAGGGAAACAGAATACAT, the PBM binding z-score is -0.215.

TCTTGCAGATCAATAGAGGTTAAGAAAGTGCGCT returned a PBM binding z-score of 1.79. CGTCCAAGGTCAGCAGGTCGGTGAAAGCGACGTG returned a PBM binding z-score of 3.71. Regarding ATCTCTAGGTAAGACTCAGTTCAGAGAAGAACGC, the PBM binding z-score was 0.685. Sequence TCTTGTAGCTCAACAGGAGGTTAAGAAAGATCGA gave a PBM binding z-score of 0.0738. AGAACGAGGGAAATGAGTTGATAGCACGGGTGGC gave a PBM binding z-score of 0.62. Next, GCTCGGAGAACAAGGTCAGAGCTTTGTCCGTAGA: 1.5.

For the sequence ATCTCTGGGTAAAGTTCAGTGAAAGATCGATAGA, the PBM binding z-score was 1.64. On to CGAACTAGGTCATCCAGGAGAGTGAATACATTGA, for which the PBM binding z-score was determined as 2.35. In turn, AGAACGAGAGCACGCTGAGTTGATAGCAGAGTAG gave a PBM binding z-score of -0.462. AGAATGAGGTTATACATAGATCAGGGAAGAAAGT registered a PBM binding z-score of 1.5. AGAATGAGGTTATTACGATCAGGGAATTGCGGTC gave a PBM binding z-score of 1.99. Turning to GATACATGGTCAGCTAGAGGCCAGAGTATGGAAA, the PBM binding z-score was -0.32. GATACAGGGTCAAGCCCAGAGTACGCGTATTGAT came in with a PBM binding z-score of 4.5. The result for ACTAGCAGGCCAAGTTTGGGTCACTCGAACAAAG reads 0.392; that for CCGACTTGGGCAAGGTTACCATAACGCACAGCCA, 0.176; that for CTTTACGGGTCACGAGGTTATAGCACGACGAGCG, 5.31.

Consider CTCGATAGGTCGTGCTCAGGTGAGTATACCAAAC, for which the PBM binding z-score came to 0.637. TCATAAAGGTAATACAGGTGAAAGTCGGCATCTA: the PBM binding z-score amounted to 1.72. The sequence CATACAGGCTCAGCTAGGCCAGAGTAGGGACGGC gave a PBM binding z-score of -0.721. In turn, CCTGCTAGGTCAATGATCAGCTAAAGCAGCTCGC returned a PBM binding z-score of 0.447. As to CCTACTGGTCCAAAAAGGTCATTGATGCCGATAA, the PBM binding z-score worked out at 4.99. Consider CGTTACGGGTCACTCCAGGTTATAGCATCGGAGT, for which the PBM binding z-score is 4.5. Next, CATCCAAGGTCATAGGAGGTCAGTGAAGACAGAT: 6.74. Regarding GCTAGTTGGTCATTAAAAGGTCACACACCGGTCG, the PBM binding z-score amounted to 4.42.

Take ATCTTTAGGTAAGACTCAGTTCAGTGAAGAACGC: the PBM binding z-score stood at 0.748. The sequence TCTAGTAGGTTAGTCGGGGCATTCAGCCAACATA displayed a PBM binding z-score of 2.68. CCGACTAGGGCAAAGGTTACCATACTCAGTACGA: the PBM binding z-score amounted to 1.61. On to ATACCAAGGTGATCGTGAGGCCGTTGATACTAAC, for which the PBM binding z-score is 0.401. In turn, TCCTGTAGATCAAGCAGGTTAAGAAAGCCTGAGT returned a PBM binding z-score of 0.503.

TGTCGAAGTTCAAAGGTAACGTAAGTATCCACAC displayed a PBM binding z-score of 3.71. The result for CGTCCAAGGTCAGAGAGGTCGGTGAATGCCGAGT reads 6.24. Take ATCTCTAGGTAAGACTCAGTTCAGGGAAGAACGC: the PBM binding z-score was determined as 1.06. As for GGAACGATGGCAAAGTTGATAGCATCTGTCGACG, the PBM binding z-score is -0.351. Take CTACAAAGGTGAACAAGGTCGTTGATTACTATTC: the PBM binding z-score was 6.38. The result for CCTACTGGGCCACGAAAGGTCACTGATTCAGTGA reads 3.77.

In turn, TCTATTAGTTGATTAGGGTAACCGAAACAGCGGA came in with a PBM binding z-score of 0.996.

The values are drawn from the supplement of paper PMC6555819.
